Source: the supplement of paper PMC8975748
Counter-ions that a name gives are not always drawn.

tested on: Saccharomyces cerevisiae BY4741 SeMeCo community; assay: z-score of subpopulation abundance vs DMSO median, subpopulation auxotrophic for UM; higher = larger share of this subpopulation than in DMSO controls; details: 10 µM; 24 h; SM minimal medium; subpopulation (auxotrophy): UM
Protocol: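 Fluorescent four-plasmid SeMeCo (self-establishing metabolically cooperating S. cerevisiae BY4741 community; plasmids pH-mRuby2, pL-mWasabi, pU-eCFP, pM-TagRFP657) was grown 24 h in minimal SM medium with each Selleck FDA-approved drug at 10 µM in 384-well plates. Cells were fixed and imaged by high-content confocal microscopy. For each auxotrophic subpopulation (and the prototroph), a z-score gives the deviation from the DMSO vehicle-control population median.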

Compound | z-score of subpopulation abundance
CCOC(=O)Nc1ccc(NCc2ccc(F)cc2)cc1N [Retigabine] | -1.09
Nc1ccncc1 [4-Aminopyridine] | -0.05
C[C@@H]1CC[C@H]2[C@@H](C)C(=O)O[C@@H]3O[C@@]4(C)CC[C@@H]1[C@]32OO4 [Artemisinin] | -0.66
O=c1cccc2n1C[C@@H]1CNC[C@H]2C1 [Cytisine] | -0.6
Cc1cc(O)ccc1Cl [Chlorocresol] | -0.48
COc1ccc2c3c([nH]c2c1)C(C)=NCC3 [Harmaline] | -9.37
O=[N+]([O-])C(Br)(CO)CO [Bronopol] | -0.1
CN(C)C(=O)Oc1ccc[n+](C)c1 [Pyridostigmine Bromide] | 0.25
C=C[C@H]1CN2CC[C@H]1C[C@H]2[C@H](O)c1ccnc2ccccc12 [Cinchonidine] | 0.45
CCCN1C[C@H](CSC)C[C@@H]2c3cccc4[nH]cc(c34)C[C@H]21 [Pergolide Mesylate] | -0.77
CCN(CC)CCOC(=O)C(O)(c1ccccc1)c1ccccc1 [Benactyzine hydrochloride] | 0.21
CC(C)N(CCC(C(N)=O)(c1ccccc1)c1ccccn1)C(C)C (stereo not given) [Disopyramide] | -0.64
CCN(C)C(=O)Oc1cccc([C@H](C)N(C)C)c1 [Rivastigmine Tartrate] | -0.84
CCN1CC2(OC(=O)c3ccccc3NC(C)=O)CCC(OC)C34C1C(CC23)C1(O)CC(OC)C2CC4C1(O)C2OC (stereo not given) [Lappaconitine] | 0.23
C[N+]1(C)[C@@H]2C[C@@H](OC(=O)[C@H](CO)c3ccccc3)C[C@H]1[C@@H]1O[C@@H]12 [Methscopolamine] | 1.32
O=C(O[C@H]1C[N+]2(CCCOc3ccccc3)CCC1CC2)C(O)(c1cccs1)c1cccs1 [Aclidinium Bromide] | 0.73
CC[N+](C)(CC)CCOC(=O)C(O)(c1ccccc1)c1ccccc1 [Methylbenactyzine Bromide] | -0.66
CNC1CC(N)C(O)C(OC2OC(CO)C(O)C3OC4(OC(C(N)CO)C(O)C(O)C4O)OC23)C1O (stereo not given) [Hygromycin B] | 0.06
COc1ccc2c(c1)[C@]13CCCC[C@@H]1[C@H](C2)N(C)CC3 [Dextromethorphan hydrobromide hydrate] | -0.52
CCCCCCCCCCCCCCCC[n+]1ccccc1 [Cetylpyridinium Chloride] | 3.46

Compound | z-score of subpopulation abundance
CN(C)C(=O)Oc1cccc([N+](C)(C)C)c1 [Neostigmine Bromide] | -0.71
CN1[C@@H]2C[C@@H](OC(=O)[C@H](CO)c3ccccc3)C[C@H]1[C@@H]1O[C@@H]12 [Scopolamine HBr trihydrate] | -0.11
C[C@H]1O[C@H](O[C@H]2[C@H](O)[C@@H](O)[C@@H](O)[C@H](O)[C@@H]2O)[C@@H](N)C[C@@H]1NC(=N)C(=O)O [Kasugamycin hydrochloride] | -0.17
CCC1=C[C@H]2CN3CCc4c([nH]c5ccccc45)[C@](C(=O)OC)(C2)[C@H]13 [Catharanthine] | 0.1
Oc1cc(Cl)ccc1Oc1ccc(Cl)cc1Cl [Triclosan] | -2.84
CN1[C@@H]2CC[C@H]1C[C@@H](OC(=O)C(CO)c1ccccc1)C2 (stereo not given in full) [Atropine sulfate monohydrate] | 0.69
COC(=O)C1=CCCN(C)C1 [Arecoline HBr] | 0.61
CN(C)[C@@H]1C(=O)C(C(N)=O)=C(O)[C@@]2(O)C(=O)C3=C(O)c4c(O)cccc4[C@@](C)(O)[C@H]3[C@H](O)[C@@H]12 [Oxytetracycline (Terramycin)] | -0.17
CC[C@@H](C(N)=O)N1CCCC1=O [Levetiracetam] | -0.62
C=CCN1C[C@H](C(=O)N(CCCN(C)C)C(=O)NCC)C[C@@H]2c3cccc4[nH]cc(c34)C[C@H]21 [Cabergoline] | -0.17
C[C@@H]1O[C@@H](O[C@H]2C[C@@H](O)[C@]3(CO)[C@H]4[C@H](O)C[C@]5(C)[C@@H](C6=CC(=O)OC6)CC[C@]5(O)[C@@H]4CC[C@]3(O)C2)[C@H](O)[C@H](O)[C@H]1O [Ouabain] | 0.06
CC[C@H]1CN2CC[C@]3(C(=O)Nc4ccccc43)[C@@H]2C[C@@H]1/C(=C\OC)C(=O)OC [Rhynchophylline] | 1.19
CN1[C@@H]2CC[C@H]1C[C@@H](OC(=O)[C@H](CO)c1ccccc1)C2 [Hyoscyamine] | -0.14
CC[C@H]1[C@@H]2C[C@H]3[C@@H]4N(C)c5ccccc5[C@]45C[C@@H]([C@@H]2[C@H]5O)N3[C@@H]1O [Ajmaline] | -0.04
CC(NC(C)(C)C)C(=O)c1cccc(Cl)c1 (stereo not given) [Amfebutamone (Bupropion) HCl] | -0.25
CN1c2ccccc2C(NCCCCCCC(=O)O)c2ccc(Cl)cc2S1(=O)=O (stereo not given) [Tianeptine sodium] | 0.21
CCN(C)C(=O)Oc1cccc([C@H](C)N(C)C)c1 [Rivastigmine] | 0.75
C=C(C)[C@H]1Cc2c(ccc3c2O[C@@H]2COc4cc(OC)c(OC)cc4[C@@H]2C3=O)O1 [Rotenone (Barbasco)] | 0.29
CC(=O)O[C@H]1C[C@@H]2CC[C@@H]3[C@H](CC[C@@]4(C)[C@H]3C[C@H]([N+]3(C)CCCCC3)[C@@H]4OC(C)=O)[C@@]2(C)C[C@@H]1[N+]1(C)CCCCC1 [Pancuronium dibromide] | -0.06
COc1ccc(C=O)cc1 [p-Anisaldehyde] | -0.71
